Here are results for 24 compounds from PubChem BioAssay (EPA / NIEHS).

“And” between values parts separate entries of the source, which are not always exact repeats. Identical values can stand only once. Results filed as inconclusive are left out. Some compounds were tested as several samples or in several runs, with calls that do not always agree. The source made the active and inactive calls. How the source made its calls, unless noted: active means hit-call score of the fitted dose curve at least 0.9, where 1 is the maximum; inconclusive means response in the unintended direction; inactive means score below 0.9.

For test [1], the target named is bovine Gamma-Aminobutyric Acid Type A Receptor BDZ, alpha 5 site (GABARa5), GABRA5 (gene 523515) (UniProt Q08E50). Description: NVS_LGIC_bGABARa5: NovaScreen (NVS) Ligand-Gated Ion Channel Assay for bovine Gamma-Aminobutyric Acid Type A Receptor BDZ, alpha 5 site (GABARa5) (AID 2283323). An outline of the steps: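 Tested first in duplicate at a single 25 uM, with hits re-run in concentration series to a 50 uM maximum. Bovine hippocampal membranes; specific radioligand displacement measured by filter scintillation counting 1 hr post-dose.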

The target of test [2] is human Peripheral-type Benzodiazepine Receptor (PBR), TSPO (gene 706) (UniProt P30536). Description: NVS_MP_hPBR: NovaScreen (NVS) Membrane Protein Assay for human Peripheral-type Benzodiazepine Receptor (PBR) (AID 2283331).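 Further: hits reduce radioligand binding relative to DMSO baseline.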 An outline of the steps: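 Using human colon-derived membranes, this one-endpoint binding test reads radioligand loss by scintillation after 1 h. Screening started at 25 uM in duplicate, with positive and negative controls on every plate, and actives moved to dose series.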

Test [3] deals with rat Peripheral-type Benzodiazepine Receptor (PBR), Tspo (gene 24230) (UniProt P16257). The experiment in a line: NVS_MP_rPBR: NovaScreen (NVS) Membrane Protein Assay for rat Peripheral-type Benzodiazepine Receptor (PBR) (AID 2283335). An outline of the steps:
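Single-concentration duplicate screening at 25 uM preceded concentration-series retesting of actives. Binding of a specific radioligand to rat kidney membrane PBR was read by filtration radiodetection after 1 h, with plate-wise positive and negative controls.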

For test [4], the target named is bovine Gamma-Aminobutyric Acid Type A Receptor Agonist (GABAR Agonist), GABRA1 (gene 780973) (UniProt P08219). The experiment in a line: NVS_LGIC_bGABAR_Agonist: NovaScreen (NVS) Ligand-Gated Ion Channel Assay for bovine Gamma-Aminobutyric Acid Type A Receptor Agonist (GABAR Agonist) (AID 2283338). The method, boiled down:
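Radioligand binding to bovine cerebellar membranes in agonist format, read by filter-based scintillation counting after 1 h. Primary screen in duplicate at 25 uM, with actives followed in concentration series. Gain of signal versus DMSO.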

Test [5] relates to NCBI gene 24521. Description: NVS_IC_rKATPCh: NovaScreen (NVS) Ion Channel Assay for rat Potassium Channel, ATP-Sensitive (KATPCh) (AID 2283319). An outline of the steps: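 Primary duplicate screen at 25 uM, then singleton concentration series to 50 uM maximum, in a rat cortex membrane radioligand displacement assay. Binding measured by filtration and scintillation 2 h post-dose; DMSO baseline.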

Test [6] concerns the target rat Oxytocin Receptor (OXT), Oxtr (gene 25342) (UniProt P70536). The experiment in a line: NVS_GPCR_rOXT: NovaScreen (NVS) G Protein-Coupled Receptor Assay for rat Oxytocin Receptor (OXT) (AID 2283330). The method, boiled down: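 Binding to rat uterine membrane receptor was followed by scintillation counting of filter-trapped radioligand after 1 h. A 25 uM duplicate single-point screen preceded concentration series with a top of 50 uM. Signal loss was analysed relative to DMSO.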

For test [7], the target named is rat Glycine Receptor, Strychnine-sensitive (GlyRStrySens), Glra1 (gene 25674) (UniProt P07727). The experiment in a line: NVS_LGIC_rGlyRStrySens: NovaScreen (NVS) Ligand-Gated Ion Channel Assay for rat Glycine Receptor, Strychnine-sensitive (GlyRStrySens) (AID 2283341). The method, boiled down:
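Radioligand displacement on rat spinal cord membranes, 1 hr, filter scintillation read-out. Single-concentration duplicate screen at 25 uM; chemicals meeting threshold (e.g., 30% inhibition) rerun in concentration-response up to 50 uM. Loss of binding fitted versus DMSO.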

The target of test [8] is Glutamate receptor ionotropic, kainate 1 (Rattus norvegicus) (UniProt P22756). The experiment in a line: NVS_IC_rKAR: NovaScreen (NVS) Ion Channel Assay for rat Kainic Acid Receptors (KAR) (AID 2283334; active means hit-call score of the fitted dose curve at least 0.9, where 1 is the maximum; inactive means score below 0.9). The method, boiled down:
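Rat forebrain membrane preparation incubated 1 h with radioligand and test chemical; bound signal read by filtration and scintillation. Single-concentration screen at 25 uM, then concentration series to 50 uM maximum.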

Test [9] deals with Small conductance calcium-activated potassium channel protein 1 (Rattus norvegicus) (UniProt P70606). Description: NVS_IC_rKCaCh: NovaScreen (NVS) Ion Channel Assay for rat Potassium Channel, Ca2+ Act., VI (KCaCh) (AID 2283336). The method, boiled down:
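Filter-based scintillation counting of radioligand bound to rat forebrain membrane preparations, measured 1 h after compound addition. Primary screen used 25 uM in duplicate, with concentration-response follow-up; signal decrease relative to DMSO marks activity.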

Test [10] deals with rat Thyrotropin Releasing Hormone Receptor (TRH), Trhr (gene 25570) (UniProt Q01717). Description: NVS_GPCR_rTRH: NovaScreen (NVS) G Protein-Coupled Receptor Assay for rat Thyrotropin Releasing Hormone Receptor (TRH) (AID 2283329).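 Further: hit means lower bound tracer signal versus DMSO baseline.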 The method, boiled down:
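Rat forebrain membrane prep, radioligand displacement, filter scintillation readout at 4 h. Single conc 25 uM, duplicate; actives retested as concentration series. DMSO = negative control/baseline.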

The target in test [11] is human Androgen Receptor (AR), AR (gene 367) (UniProt P10275). The experiment in a line: NVS_NR_hAR: NovaScreen (NVS) Nuclear Receptor Binding Assay for human Androgen Receptor (AR) (AID 2283332). The method, boiled down:
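Actives from a duplicate 25 uM single-point screen went on to concentration series. Read-out after 20 h was scintillation counting of displaced radioligand in LnCAP extract, with DMSO as baseline.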

In test [12] the target is Voltage-gated inwardly rectifying potassium channel KCNH2 (Homo sapiens) (UniProt Q12809). Description: NVS_IC_hKhERGCh: NovaScreen (NVS) Ion Channel Assay for human Potassium Channel ERG (KhERGCh) (AID 2283333). An outline of the steps: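 Membranes from CHO cells expressing human ERG; displacement of radioligand measured by filtration and scintillation after 0.75 h. Single-concentration duplicate screen at 25 uM, then concentration-response for actives; DMSO baseline.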

Test [13] in a line: NVS_IC_rCaBTZCHL: NovaScreen (NVS) Ion Channel Assay for Calcium Channel, Type L, Benzothiazepine Site (CaBTZCHL) (AID 2283337). An outline of the steps: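 Benzothiazepine-site binding was assessed in a tissue-derived, cell-free rat cortical membrane system. After 1.5 h exposure, radioactivity retained on filters was quantified by scintillation; positive and negative controls accompanied every plate.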

For test [14], the target named is rat Glutamate, MK-801 Agonist Site (GluNMDA_MK801), Grin1 (gene 24408) (UniProt P35439). The experiment in a line: NVS_LGIC_rGluNMDA_MK801_Agonist: NovaScreen (NVS) Ligand-Gated Ion Channel Assay for rat Glutamate, MK-801 Agonist Site (GluNMDA_MK801) (AID 2283340). An outline of the steps:
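Rat forebrain membrane preparation; MK-801-site radioligand binding read by filtration and scintillation after 1.5 h. Single-point 25 uM duplicate screen, followed by singleton concentration series to 50 uM max; DMSO baseline.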

bovine Gamma-Aminobutyric Acid Type A Receptor Agonist (GABAR Agonist), GABRA1 (gene 780973), sequence (P08219 whole entry, looked up): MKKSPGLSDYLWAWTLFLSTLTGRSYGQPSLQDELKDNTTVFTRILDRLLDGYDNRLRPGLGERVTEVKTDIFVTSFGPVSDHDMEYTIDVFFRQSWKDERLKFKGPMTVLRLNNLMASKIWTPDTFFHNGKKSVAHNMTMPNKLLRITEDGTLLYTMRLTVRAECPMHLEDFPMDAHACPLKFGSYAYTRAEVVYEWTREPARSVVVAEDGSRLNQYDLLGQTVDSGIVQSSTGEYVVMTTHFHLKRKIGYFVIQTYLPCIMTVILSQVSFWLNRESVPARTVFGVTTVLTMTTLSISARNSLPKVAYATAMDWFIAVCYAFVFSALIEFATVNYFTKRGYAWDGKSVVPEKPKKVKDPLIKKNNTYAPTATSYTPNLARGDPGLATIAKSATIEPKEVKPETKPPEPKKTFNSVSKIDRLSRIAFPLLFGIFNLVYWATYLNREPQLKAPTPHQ
human Peripheral-type Benzodiazepine Receptor (PBR), TSPO (gene 706), sequence (P30536 whole entry, looked up): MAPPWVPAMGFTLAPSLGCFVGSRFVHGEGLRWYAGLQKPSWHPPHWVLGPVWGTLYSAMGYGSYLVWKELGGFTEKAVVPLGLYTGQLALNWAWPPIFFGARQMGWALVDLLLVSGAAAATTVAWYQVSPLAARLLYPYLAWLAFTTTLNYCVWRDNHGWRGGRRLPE
rat Peripheral-type Benzodiazepine Receptor (PBR), Tspo (gene 24230), sequence (P16257 whole entry, looked up): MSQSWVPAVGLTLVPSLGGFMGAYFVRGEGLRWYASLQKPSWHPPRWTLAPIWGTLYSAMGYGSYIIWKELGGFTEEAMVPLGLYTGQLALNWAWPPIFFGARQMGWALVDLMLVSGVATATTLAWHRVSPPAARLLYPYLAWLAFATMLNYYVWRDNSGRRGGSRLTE
rat Glycine Receptor, Strychnine-sensitive (GlyRStrySens), Glra1 (gene 25674), sequence (P07727 whole entry, looked up): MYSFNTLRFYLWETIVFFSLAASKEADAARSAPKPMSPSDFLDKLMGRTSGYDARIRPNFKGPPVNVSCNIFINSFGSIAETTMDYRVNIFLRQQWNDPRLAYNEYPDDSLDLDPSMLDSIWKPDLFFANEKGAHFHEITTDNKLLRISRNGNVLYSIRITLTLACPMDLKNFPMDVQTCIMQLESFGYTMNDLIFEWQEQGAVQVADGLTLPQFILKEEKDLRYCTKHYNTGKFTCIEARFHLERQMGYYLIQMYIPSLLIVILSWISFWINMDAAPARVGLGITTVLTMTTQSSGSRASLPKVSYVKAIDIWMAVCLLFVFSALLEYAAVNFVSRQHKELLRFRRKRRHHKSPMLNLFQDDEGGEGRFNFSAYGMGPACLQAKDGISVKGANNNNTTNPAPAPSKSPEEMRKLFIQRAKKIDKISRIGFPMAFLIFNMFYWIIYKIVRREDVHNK
bovine Gamma-Aminobutyric Acid Type A Receptor BDZ, alpha 5 site (GABARa5), GABRA5 (gene 523515), sequence (Q08E50 whole entry, looked up): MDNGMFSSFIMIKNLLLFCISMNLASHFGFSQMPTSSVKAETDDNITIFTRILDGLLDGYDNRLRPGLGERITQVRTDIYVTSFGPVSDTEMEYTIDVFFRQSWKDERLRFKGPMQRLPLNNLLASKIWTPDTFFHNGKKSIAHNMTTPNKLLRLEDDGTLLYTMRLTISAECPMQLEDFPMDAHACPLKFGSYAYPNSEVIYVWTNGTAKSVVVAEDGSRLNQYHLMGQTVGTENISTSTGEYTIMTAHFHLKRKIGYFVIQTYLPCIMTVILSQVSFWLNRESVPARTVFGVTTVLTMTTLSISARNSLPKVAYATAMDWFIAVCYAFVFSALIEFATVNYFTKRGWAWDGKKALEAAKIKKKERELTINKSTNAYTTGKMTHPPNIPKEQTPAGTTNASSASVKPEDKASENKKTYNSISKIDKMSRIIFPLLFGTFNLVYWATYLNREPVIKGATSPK
human Androgen Receptor (AR), AR (gene 367), sequence (P10275 whole entry, looked up): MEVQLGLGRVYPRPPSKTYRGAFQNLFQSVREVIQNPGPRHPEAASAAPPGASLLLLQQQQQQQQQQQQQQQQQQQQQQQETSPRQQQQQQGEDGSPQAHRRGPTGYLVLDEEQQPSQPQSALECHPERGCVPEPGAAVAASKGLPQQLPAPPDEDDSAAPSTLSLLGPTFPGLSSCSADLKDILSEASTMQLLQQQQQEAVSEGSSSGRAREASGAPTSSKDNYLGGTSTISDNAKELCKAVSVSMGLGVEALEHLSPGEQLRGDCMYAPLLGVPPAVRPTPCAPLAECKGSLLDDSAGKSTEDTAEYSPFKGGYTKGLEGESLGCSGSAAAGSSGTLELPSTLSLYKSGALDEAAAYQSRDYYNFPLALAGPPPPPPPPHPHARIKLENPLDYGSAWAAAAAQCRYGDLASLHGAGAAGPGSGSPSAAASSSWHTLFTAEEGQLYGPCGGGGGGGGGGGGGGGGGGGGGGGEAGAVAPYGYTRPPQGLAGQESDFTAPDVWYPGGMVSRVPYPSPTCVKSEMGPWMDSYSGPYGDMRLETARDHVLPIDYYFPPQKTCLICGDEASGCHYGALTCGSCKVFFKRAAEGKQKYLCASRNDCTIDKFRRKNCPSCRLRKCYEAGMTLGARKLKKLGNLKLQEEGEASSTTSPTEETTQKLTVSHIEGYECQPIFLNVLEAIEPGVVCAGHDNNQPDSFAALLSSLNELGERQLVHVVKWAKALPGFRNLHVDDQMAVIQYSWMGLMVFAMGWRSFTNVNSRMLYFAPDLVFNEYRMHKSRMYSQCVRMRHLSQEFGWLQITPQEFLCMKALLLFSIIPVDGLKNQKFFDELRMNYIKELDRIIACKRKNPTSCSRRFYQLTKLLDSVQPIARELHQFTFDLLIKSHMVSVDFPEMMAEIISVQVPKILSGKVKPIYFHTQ
Glutamate receptor ionotropic, kainate 1 (Rattus norvegicus), sequence (P22756 whole entry, looked up): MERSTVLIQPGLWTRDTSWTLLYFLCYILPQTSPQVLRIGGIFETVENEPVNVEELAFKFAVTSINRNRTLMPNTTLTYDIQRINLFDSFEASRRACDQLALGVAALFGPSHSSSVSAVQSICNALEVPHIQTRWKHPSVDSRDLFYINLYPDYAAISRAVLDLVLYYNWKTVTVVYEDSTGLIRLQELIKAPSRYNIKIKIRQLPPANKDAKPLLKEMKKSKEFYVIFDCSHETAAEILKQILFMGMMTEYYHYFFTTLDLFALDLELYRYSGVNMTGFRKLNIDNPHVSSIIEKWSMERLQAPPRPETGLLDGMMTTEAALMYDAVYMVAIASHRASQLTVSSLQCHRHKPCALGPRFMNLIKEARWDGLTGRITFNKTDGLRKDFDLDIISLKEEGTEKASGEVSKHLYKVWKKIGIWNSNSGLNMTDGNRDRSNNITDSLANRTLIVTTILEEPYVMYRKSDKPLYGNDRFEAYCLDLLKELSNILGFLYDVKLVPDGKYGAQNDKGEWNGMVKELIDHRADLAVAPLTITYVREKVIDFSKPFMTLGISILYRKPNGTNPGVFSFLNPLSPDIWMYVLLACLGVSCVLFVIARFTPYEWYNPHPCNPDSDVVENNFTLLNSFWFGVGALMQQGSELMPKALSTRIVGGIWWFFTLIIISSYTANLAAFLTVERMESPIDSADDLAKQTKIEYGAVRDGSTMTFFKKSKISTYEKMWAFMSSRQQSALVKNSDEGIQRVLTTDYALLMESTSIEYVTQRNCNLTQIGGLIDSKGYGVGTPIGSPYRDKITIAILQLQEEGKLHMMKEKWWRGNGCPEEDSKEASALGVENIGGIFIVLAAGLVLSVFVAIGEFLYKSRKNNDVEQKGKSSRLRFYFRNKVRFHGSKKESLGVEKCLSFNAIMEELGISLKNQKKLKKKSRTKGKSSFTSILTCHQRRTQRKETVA
Small conductance calcium-activated potassium channel protein 1 (Rattus norvegicus), sequence (P70606 whole entry, looked up): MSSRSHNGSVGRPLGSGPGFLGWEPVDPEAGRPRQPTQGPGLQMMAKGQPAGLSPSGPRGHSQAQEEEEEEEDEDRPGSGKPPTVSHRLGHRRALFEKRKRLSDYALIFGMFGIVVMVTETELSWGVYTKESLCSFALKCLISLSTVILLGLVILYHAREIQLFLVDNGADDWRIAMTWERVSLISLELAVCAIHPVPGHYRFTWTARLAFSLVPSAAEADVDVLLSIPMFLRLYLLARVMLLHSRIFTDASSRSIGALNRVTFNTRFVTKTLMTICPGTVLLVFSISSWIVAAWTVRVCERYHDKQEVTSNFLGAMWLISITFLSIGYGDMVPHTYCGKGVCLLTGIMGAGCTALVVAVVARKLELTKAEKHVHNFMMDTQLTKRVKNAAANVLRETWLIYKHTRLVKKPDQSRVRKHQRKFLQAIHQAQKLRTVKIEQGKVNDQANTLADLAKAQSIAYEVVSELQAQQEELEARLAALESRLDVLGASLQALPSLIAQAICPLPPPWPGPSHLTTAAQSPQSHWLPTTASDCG
rat Oxytocin Receptor (OXT), Oxtr (gene 25342), sequence (P70536 whole entry, looked up): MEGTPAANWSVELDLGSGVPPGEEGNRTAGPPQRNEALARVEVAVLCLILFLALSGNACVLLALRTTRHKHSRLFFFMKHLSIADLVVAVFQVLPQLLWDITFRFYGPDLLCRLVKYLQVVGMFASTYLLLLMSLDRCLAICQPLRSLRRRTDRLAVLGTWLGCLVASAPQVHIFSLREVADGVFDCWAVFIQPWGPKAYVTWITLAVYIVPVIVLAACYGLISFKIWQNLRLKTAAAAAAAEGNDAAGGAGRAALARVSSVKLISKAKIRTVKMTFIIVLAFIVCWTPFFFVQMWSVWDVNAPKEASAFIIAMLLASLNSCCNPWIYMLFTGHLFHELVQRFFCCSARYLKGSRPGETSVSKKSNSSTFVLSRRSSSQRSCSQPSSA
rat Thyrotropin Releasing Hormone Receptor (TRH), Trhr (gene 25570), sequence (Q01717 whole entry, looked up): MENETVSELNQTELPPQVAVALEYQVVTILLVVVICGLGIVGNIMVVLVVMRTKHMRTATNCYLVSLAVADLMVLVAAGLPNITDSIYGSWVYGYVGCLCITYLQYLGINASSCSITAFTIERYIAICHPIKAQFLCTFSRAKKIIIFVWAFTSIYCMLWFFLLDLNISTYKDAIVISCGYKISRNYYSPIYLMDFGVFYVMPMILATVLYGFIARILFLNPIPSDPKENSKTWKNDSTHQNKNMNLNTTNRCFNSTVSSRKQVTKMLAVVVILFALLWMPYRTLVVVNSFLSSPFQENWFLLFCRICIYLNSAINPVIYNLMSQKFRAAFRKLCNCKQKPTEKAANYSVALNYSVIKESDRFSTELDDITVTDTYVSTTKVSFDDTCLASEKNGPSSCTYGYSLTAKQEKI

Consider `CCCCOC(=O)c1ccccc1C(=O)OCCCC`, for which the AC50 (commonly the concentration giving half of the maximal activity seen) was 32.5 µM (active) and 19.3 µM (active) in test [1]; 22.1 µM (active) [middle of 5 runs] in test [2]; 13.4 µM (active) and 15.5 µM (active) in [3]. Further, the outcome in test [4] was inactive.

`CCCCNC(=O)OCC#CI`: the AC50 in test [5] is 9.23 µM (active) and 12.3 µM (active); in [2], 38.2 µM (active) and 41.3 µM (active); in [3] it was 12.8 µM (active) and 10.7 µM (active). For the same compound, the call in test [4] was inactive.

On to `CC1COC(Cn2cncn2)(c2ccc(Oc3ccc(Cl)cc3)cc2Cl)O1` (configuration not stated), for which the result in test [2] and in [3] was inactive.

On to `C=CC1(C)OC(=O)N(c2cc(Cl)cc(Cl)c2)C1=O` (configuration not stated), for which the compound was classed as inactive in [6], in [2] and in test [3]. Also, the AC50 in test [3] was 2.19 µM (active) and 1.01 µM (active) and 693 nM (active).

Regarding `CC(Oc1ccc(Cl)cc1Cl)C(=O)O` (configuration not stated), the compound was classed as inactive in test [7].

Regarding `CNC(=O)ON=CC(C)(C)SC`, the compound was called inactive in test [2].

`COc1cnc(OC)n2nc(NS(=O)(=O)c3c(OCC(F)F)cccc3C(F)(F)F)nc12`: the call in [8] was inactive.

As to `CON(C)C(=O)Nc1ccc(Cl)c(Cl)c1`, the half-maximal activity concentration (AC50) is 11.9 µM (active) [middle of 4 runs] in [2] and 4.62 µM (active) [middle of 4 runs] in test [3]. Further, the outcome in test [9] was inactive.

Turning to `CC(C)Oc1cc(-n2nc(C(C)(C)C)oc2=O)c(Cl)cc1Cl`, in [10], the result was inactive.

With `O=C(O)COc1nc(Cl)c(Cl)cc1Cl`, the compound was called inactive in test [2]. The AC50 in test [3] is 14.6 µM (active).

`CCCCNC(=O)n1c(NC(=O)OC)nc2ccccc21`: the call in test [7] was inactive.

For the compound `COC(=O)N(OC)c1ccccc1COc1ccn(-c2ccc(Cl)cc2)n1`, the half-maximal activity concentration (AC50) is 0.105 µM (active) in test [2] and 0.26 µM (active) in [3].

Take `Cc1c(F)c(F)c(COC(=O)C2C(/C=C(\Cl)C(F)(F)F)C2(C)C)c(F)c1F` (configuration not stated): in test [7], the call was inactive.

Consider `CC1=C(C(=O)Nc2ccccc2)SCCO1`, for which the results for the concentration at half-maximal activity (AC50) in [2] and in test [3] were 20.5 µM (active) and 12.3 µM (active), respectively.

For the compound `COP(N)(=O)SC` (configuration not stated), the result in [2] was inactive.

As to `CCOC(=O)CC(SP(=S)(OC)OC)C(=O)OCC` (configuration not stated), the AC50 in [2] was 2.17 µM (active); in test [11] it was 25 µM (active); in test [3], 10.5 µM (active).

`CCNc1nc(Cl)nc(NCC)n1`: the AC50 in test [2] is 46.2 µM (active). In addition, the result in [3] was inactive.

For the compound `CCOP(=S)(OCC)SCn1c(=O)oc2cc(Cl)ccc21`, the AC50 in test [2] was 2.65 µM (active); in [3], 4.01 µM (active).

In the case of `O=C(Nc1ccccc1)Nc1ccnc(Cl)c1`, the outcome in [2] and in test [7] was inactive. Also, the results for the AC50 in test [11], in test [12] and in [3] were 5.13 µM (active), 9.2 µM (active) and 15.6 µM (active), respectively.

On to `Cc1ccc(-c2c(Cl)nc(C#N)n2S(=O)(=O)N(C)C)cc1`, for which the compound was called inactive in [2] and in test [3].

Consider `CCON=C(CC)C1=C(O)CC(c2c(C)cc(C)cc2C)CC1=O` (configuration not stated), for which the call in test [2] was inactive.

In the case of `CO/C=C(/C(=O)OC)c1ccccc1Oc1cc(Oc2ccccc2C#N)ncn1`, the compound was classed as inactive in test [8] and in [14]. The half-maximal activity concentration (AC50) is 3.17 µM (active) [middle of 4 runs] in [3]; 6.63 µM (active) and 15.4 µM (active) in test [13].

For the compound `CCNc1nc(Cl)nc(NC(C)C)n1`, the outcome in test [4] was inactive.

On to `COP(=S)(OC)Oc1nc(Cl)c(Cl)cc1Cl`, for which the AC50 in test [2] was 17.9 µM (active); in [3] it was 7 µM (active).
